The source made the active and inactive calls. Unless noted, no rule for the calls is given here.
Assays:
[1] = A549 cell viability effects, profiling panel, calcein-AM fluorescence, 48 h, basal (AID 1162); details: higher = more signal; also: test concentration not given here
[2] = adipocyte viability effects, profiling panel, cell-based, 3T3-L1 adipocytes, calcein-AM fluorescence, 48 h, basal (AID 1163); details: 3T3-L1 adipocytes viability, higher = more signal; also: test concentration not given here
[3] = HepG2 cell viability effects, profiling panel, calcein-AM fluorescence, 48 h, basal (AID 1164); details: higher = more signal; also: test concentration not given here
[4] = MM1S cell viability effects, profiling panel, calcein-AM fluorescence, 48 h, basal (AID 1165); details: higher = more signal;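 also: viability of MM1S multiple myeloma cells under basal unstimulated conditions; test concentration not given here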
[5] = basal RPMI8226 viability, no added stimulus, profiling panel, cell-based, calcein-AM fluorescence, 48 h, PK04 Diversity Set (AID 1166); details: RPMI8226 myeloma viability, higher = more signal;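 also: cells grown under basal conditions without added stimulus; test concentration not given here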
[6] = basal HepG2 mitochondrial membrane potential changes, profiling panel, cell-based, JC-1 fluorescence, 24 h, 100 nL compound (AID 1167); details: higher = more signal; also: test concentration not given here
[7] = basal 3T3-L1 adipocyte mitochondrial potential changes, profiling panel, cell-based, JC-1 fluorescence, 3T3-L1 adipocytes, 24 h, 100 nL compound (AID 1168); details: JC-1 mitochondrial fluorescence, higher = more signal, called active from +8 up or from −8 down; also: test concentration not given here
[8] = basal RPMI8226 mitochondrial membrane potential changes, profiling panel, cell-based, JC-1 fluorescence, 24 h, 100 nL compound (AID 1169); details: RPMI8226 myeloma, JC-1 mitochondrial potential fluorescence, higher = more signal; also: test concentration not given here
[9] = basal MM1S mitochondrial membrane potential changes, profiling panel, cell-based, JC-1 fluorescence, 24 h, 100 nL compound (AID 1170); details: higher = more signal; also: test concentration not given here
[10] = A549 lung cancer cell viability effects, profiling panel, resazurin fluorescence, 24 h, PK04 Diversity Set (AID 1171); details: higher = more signal, called active from +8 up or from −8 down; also: test concentration not given here
[11] = HepG2 liver cancer cell viability effects, profiling panel, resazurin fluorescence, 24 h, PK04 Diversity Set (AID 1172); details: higher = more signal; also: test concentration not given here
[12] = basal S. cerevisiae growth modulation, no modifier, primary screen, OD600, strain BY4716, 24 h, basal condition (AID 1173); details: OD600, 24 h, higher = more signal, called active from +8 up or from −8 down
[13] = MM1S myeloma cell viability, profiling panel, resazurin fluorescence, basal, 24 h, PK04 Diversity Set (AID 1174); details: higher = more signal, called active from +8 up or from −8 down;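 also: MM1S multiple myeloma cell line; test concentration not given here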
[14] = molecular target: Dihydroorotate dehydrogenase (quinone), mitochondrial (Plasmodium falciparum (isolate 3D7)) (UniProt Q08210); assay: PfDHODH enzyme inhibitors, primary screen, biochemical, C-terminal His tag, absorbance 600 nm (AID 1175); details: DCIP absorbance 600 nm, higher = more signal, called active from +8 up or from −8 down;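 also: recombinant parasite enzyme with a five histidine tag at its C terminus; test concentration not given here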
Sequence of Dihydroorotate dehydrogenase (quinone), mitochondrial (Plasmodium falciparum (isolate 3D7)) (Q08210 whole entry, looked up): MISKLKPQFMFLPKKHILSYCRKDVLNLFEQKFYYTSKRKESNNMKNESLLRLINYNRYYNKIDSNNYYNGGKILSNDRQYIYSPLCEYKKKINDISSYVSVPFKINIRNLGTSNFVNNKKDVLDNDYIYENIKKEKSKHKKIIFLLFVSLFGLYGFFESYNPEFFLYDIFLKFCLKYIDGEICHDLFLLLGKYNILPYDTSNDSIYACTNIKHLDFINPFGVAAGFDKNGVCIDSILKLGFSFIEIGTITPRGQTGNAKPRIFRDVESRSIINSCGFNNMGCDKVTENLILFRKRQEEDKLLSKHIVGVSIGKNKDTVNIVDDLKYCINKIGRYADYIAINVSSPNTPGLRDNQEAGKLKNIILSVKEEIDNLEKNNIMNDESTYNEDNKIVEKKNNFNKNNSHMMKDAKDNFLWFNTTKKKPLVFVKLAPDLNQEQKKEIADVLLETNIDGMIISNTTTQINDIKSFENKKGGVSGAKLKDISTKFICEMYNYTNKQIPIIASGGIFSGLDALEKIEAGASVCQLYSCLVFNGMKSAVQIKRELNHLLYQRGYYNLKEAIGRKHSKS

[15] = P. aeruginosa biofilm formation inhibitors, primary screen, strain PAO1, LB-PBS medium, absorbance 600 nm (AID 1176); also: test concentration not given here; details: P. aeruginosa PAO1 growth/biofilm, A600, 12 h; higher = more signal
[16] = S. cerevisiae RM11-1a growth modifiers, primary screen, strain RM11-1a, OD600, basal, 24 h (AID 1177); details: OD600, 24 h, higher = more signal, called active from +8 up or from −8 down;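 also: cultures grown under basal conditions with no added stressor; test concentration not given here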
[17] = E. coli acrAB mutant growth effects, primary screen, E. coli filamentation inducers, strain DRC39, OD650, 24 h (AID 1178); details: higher = more signal, called active from +8 up or from −8 down;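 also: growth measured as culture turbidity by optical density at 650 nm; test concentration not given here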
[18] = E. coli acrAB mutant growth effects, primary screen, E. coli filamentation inducers, strain DRC39, OD650, 48 h (AID 1179);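 also: screen aims at cell division blockers that make cells filament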; details: E. coli DRC39 delta-acrAB growth, higher = more signal, called active from +8 up or from −8 down
[19] = RPMI8226 myeloma cell viability, profiling panel, resazurin fluorescence, basal, 24 h, PK04 Diversity Set (AID 1180); details: higher = more signal;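 also: RPMI8826 multiple myeloma cell line at 5000 cells per well; test concentration not given here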
[20] = molecular target: E3 ubiquitin-protein ligase XIAP (Homo sapiens) (UniProt P98170); assay: XIAP binders, primary screen, biophysical, small-molecule microarray, fluorescence 635 nm (AID 1181); details: small-molecule microarray binding, higher = more signal;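 also: score merges 667 nm emission and signal to noise over triplicate slides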
Sequence of E3 ubiquitin-protein ligase XIAP (Homo sapiens) (P98170 whole entry, looked up): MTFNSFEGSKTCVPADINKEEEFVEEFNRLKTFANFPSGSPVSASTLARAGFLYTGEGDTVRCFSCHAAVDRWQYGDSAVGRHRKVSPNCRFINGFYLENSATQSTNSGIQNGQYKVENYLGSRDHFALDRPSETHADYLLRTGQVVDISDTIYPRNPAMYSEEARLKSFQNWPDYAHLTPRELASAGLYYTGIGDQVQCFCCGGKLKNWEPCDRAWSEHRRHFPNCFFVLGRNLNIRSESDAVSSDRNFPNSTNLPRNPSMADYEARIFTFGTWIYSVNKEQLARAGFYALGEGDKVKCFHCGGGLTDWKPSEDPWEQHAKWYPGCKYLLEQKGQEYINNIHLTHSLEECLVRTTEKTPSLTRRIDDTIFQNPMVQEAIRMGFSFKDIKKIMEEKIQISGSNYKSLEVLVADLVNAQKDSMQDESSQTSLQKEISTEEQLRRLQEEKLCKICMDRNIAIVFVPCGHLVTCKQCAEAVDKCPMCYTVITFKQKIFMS

| Compound | z-score [1] | z-score [2] | z-score [3] | z-score [4] | z-score [5] | z-score [6] | z-score [7] | z-score [8] | z-score [9] | z-score [10] | z-score [11] | z-score [12] | z-score [13] | composite z-score [14] | z-score [15] | z-score [16] | z-score [17] | z-score [18] | z-score [19] | composite z-score [20] |
| --- | --- | --- | --- | --- | --- | --- | --- | --- | --- | --- | --- | --- | --- | --- | --- | --- | --- | --- | --- | --- |
| CCOC(=O)[C@H](CC(C)C)NC(=O)CCC1CC(OC(=O)NCc2cccc3ccccc23)CC2(CCCC(COC(=O)NCCc3ccc(Cl)cc3)O2)O1 (stereo not given in full) | -0.539 | -0.23 | -0.0607 | -3.16 | 0.403 | 0.326 | 1.03 (inactive) | -0.436 | -1.86 | 0.384 (inactive) | 0.568 | -1.89 (inactive) | 1.15 (inactive) | -1.16 (inactive) | 0.262 (inactive) | -1.2 (inactive) | 0.389 (inactive) | -0.214 (inactive) | 1.3 | -0.0559 |
| C=Cc1ccc([C@H]2N[C@H](C(=O)O)CC[C@@H]2C)cc1 | -0.241 | -0.173 | 0.453 | -0.568 | -1.15 | 0.547 | 0.0233 (inactive) | 0.239 | 0.43 | -0.439 (inactive) | -0.869 | -0.366 (inactive) | -0.601 (inactive) | -0.13 (inactive) | -0.54 (inactive) | -0.649 (inactive) | 0.505 (inactive) | 0.296 (inactive) | -0.845 | -0.168 |
| CO[C@H]1COC(=O)CC=C[C@@H](C)[C@H](OC)COC(=O)CCC[C@@H]1C | -0.71 | -0.0523 | 0.0225 | 0.0987 | 0.102 | -0.639 | -0.399 (inactive) | -0.509 | -0.135 | 0.795 (inactive) | 0.855 | -0.966 (inactive) | 0.818 (inactive) | -0.526 (inactive) | -0.172 (inactive) | -1.45 (inactive) | 0.153 (inactive) | 0.039 (inactive) | 0.518 | 0.523 |
| COC(=O)CC=C[C@@H](C)[C@@H](C=NO[C@H](C)c1cn([C@H](CO)Cc2ccccc2)nn1)NS(=O)(=O)c1ccc(C)cc1 | -0.775 | -0.0125 | -0.647 | -0.0023 | -0.254 | -0.416 | -2.46 (inactive) | 0.696 | 0.571 | -0.102 (inactive) | -0.891 | -1.17 (inactive) | -0.81 (inactive) | 0.0463 (inactive) | 0.0282 (inactive) | -0.476 (inactive) | 0.0146 (inactive) | -0.0853 (inactive) | 0.108 | -0.206 |
| CCOC(=O)[C@H](Cc1ccccc1)NC(=O)CCC1CC(OC(=O)NCc2cccc3ccccc23)CC2(CCCC(COC(=O)NCc3ccccc3)O2)O1 (stereo not given in full) | 0.143 | 0.919 | -1.03 | 0.418 | -0.653 | 1.12 | -0.39 (inactive) | -0.839 | -1.18 | 0.682 (inactive) | 0.466 | -2.55 (inactive) | 1.12 (inactive) | -2.79 (inactive) | 0.709 (inactive) | -2.62 (inactive) | -0.964 (inactive) | -1.23 (inactive) | 1.03 | 0.171 |
| Cc1cc2c(c(=O)o1)[C@@H](O)[C@H]1O[C@H]1C2=O | -0.223 | 0.374 | 0.123 | 0.65 | -1.15 | -0.352 | -0.659 (inactive) | -0.141 | 0.0583 | -0.588 (inactive) | -0.721 | -0.582 (inactive) | 0.166 (inactive) | 0.664 (inactive) | -0.67 (inactive) | 0.322 (inactive) | -0.729 (inactive) | -1.26 (inactive) | -0.535 | 0.13 |
| CCOC(=O)[C@H](CC(C)C)NC(=O)CCC1CC(OC(=O)NCc2ccc3c(c2)OCO3)CC2(CCCC(COC(=O)NCC3CCCCC3)O2)O1 (stereo not given in full) | 1.2 | -0.721 | -0.991 | -1.2 | 0.599 | 0.498 | 0.368 (inactive) | -0.247 | -0.972 | 1.26 (inactive) | 0.471 | 0.105 (inactive) | 1.4 (inactive) | -0.19 (inactive) | -0.0326 (inactive) | 0.494 (inactive) | 0.536 (inactive) | 0.0926 (inactive) | 1.32 | -0.0053 |
| O=C(NN=C1C[C@@H](O)[C@@H](O)[C@@H]2[C@@H]3C(=O)N(C[C@@H]4CCCO4)C(=O)[C@@H]3CC[C@@H]12)OCc1ccccc1 | 0.468 | 0.211 | -0.293 | -0.745 | 0.215 | 0.795 | 0.131 (inactive) | 0.103 | -0.989 | -0.451 (inactive) | 0.0986 | -0.485 (inactive) | 0.169 (inactive) | -2.17 (inactive) | 0.328 (inactive) | -1.49 (inactive) | -0.0573 (inactive) | 0.118 (inactive) | -0.111 | 0.0623 |
| CO[C@H]1COC(=O)CC=C[C@H](C)[C@@H](OC)COC(=O)[C@@H](C)NC(=O)CC=C[C@@H]1C | 0.181 | 0.0797 | -1.72 | -0.227 | 0.0777 | -0.0888 | -1.76 (inactive) | -0.244 | -0.582 | 0.66 (inactive) | 0.789 | -0.774 (inactive) | 1.01 (inactive) | -0.355 (inactive) | -0.491 (inactive) | -0.937 (inactive) | 0.0013 (inactive) | -0.597 (inactive) | 0.808 | -0.244 |
